Results as given in PubChem BioAssay (Tox21).
Results filed as inconclusive are left out. Entries that show only a call come without a potency. A number with no mark means an inactive call. Active and inactive are the calls of the source. The call rests on the fitted dose curve; in most records, active means well fitted cell-killing curve with a large enough effect in the repeat runs; inconclusive means weak or mixed curves; inactive means flat fitted curve, though single readings scatter.
Potency means the concentration at half of the fitted maximal effect.

Assay: qHTS RealTime-Glo MT Cell Viability Assay in HepG2 cells - 32 hour (AID 1224877); further: nearly all actives have a fitted effect of over 55% in size
Details: RealTime-Glo luminescence; series mostly up to 76.8 µM
Text: U.S. Tox21 Program National Center for Advancing Translational Sciences [NCATS] NIH Chemical Genomics Center [NCGC] U.S. Environmental Protection Agency [EPA] National Institutes of Environmental Health Sciences [NIEHS] National Toxicology Program [NTP] U.S. Food and Drug Administration [FDA] Tox21 Assay Overview: Measure of cell viability is critical in the cell-base assay. Analysis of cell viability is necessary for the characterization of cell responses to cytotoxic drugs and environmental stress. A RealTime-Glo MT Cell Viability Assay to monitor cell viability in real time of continues cell culture during 40 hours of compound treatment was used to screen Tox21 10K library compounds in HepG2 cells. The RealTime-Glo MT Cell Viability Assay is a nonlytic, homogeneous, bioluminescent method to measure cell viability in real time using a simple, plate-based method. The assay involves adding NanoLuc luciferase and a cell-permeant prosubstrate to cells in culture. Viable cells reduce the proprietary prosubstrate to generate a substrate for NanoLuc luciferase. This substrate diffuses from cells into the surrounding culture medium, where it is rapidly used by the NanoLuc Enzyme to produce a luminescent signal. The signal correlates with the number of viable cells, making the assay well suited for cytotoxicity studies.
Tox21 Assay Protocol Summary: The mixture of HepG2 cell suspension and reagents were dispensed at 600cells/6 ul/well in 1536-well tissue culture treated black solid bottom plates using a Multidrop dispenser. After the assay plates were incubated at a 37 C/5% CO2 incubator for 5 hours, 23 nL of compounds dissolved in DMSO, positive and negative controls was transferred to the assay plate by a pintool work station. The plates were incubated at 37 C for 40 hours. The luminescence intensity were measured at 0h, 8h, 16h, 24h, 32h and 40h time points using ViewLux plate reader during compound treatment.
For CC1=CCC(=C(C)C)CC1, the Potency was “inactive”.
In the case of CCCCOC(=O)CC, the Potency was “inactive”.
In the case of OC[C@H]1O[C@H](O[C@H]2O[C@H](CO)[C@@H](O)[C@H](O)[C@H]2O)[C@H](O)[C@@H](O)[C@@H]1O, the Potency was “inactive”.
With S=C([S-])NCCNC(=S)[S-].S=C([S-])NCCNC(=S)[S-].[Mn+2].[Zn+2] the Potency was “inactive”.
For C=CCn1c(=O)n(CC=C)c(=O)n(CC=C)c1=O, the Potency was “inactive”.
With CCCCOC(=O)CO the Potency was “inactive”.
For CC(C)=CCC1=C(O)c2ccccc2C(=O)C1=O, the Potency was “inactive”.
For CC[N+](CC)(CC)CCOC(=O)C(C1CCCC1)C1CCCC1, the Potency was “inactive”.
For Clc1nnc(Cl)c2ccccc12, the Potency was “inactive”.
In the case of CCOC(=O)c1ccc(C2CCC(NC[C@H](O)COc3ccc(O)c(NS(C)(=O)=O)c3)CC2)cc1 (stereo not given in full), the Potency was 45.2 µM (active).
For COc1cc(C)ccc1O, the Potency was “inactive”.
For Fc1ccc(C(c2ccc(F)cc2)N2CCNCC2)cc1, the Potency was “inactive”.
With O=[N+]([O-])c1ccc(F)c(Cl)c1 the Potency was “inactive”.
With COC1=C(OC)C(=O)C(CCCCCCCCCCO)=C(C)C1=O the Potency was “inactive”.
In the case of CC(CO)Oc1ccccc1 (stereo not given), the Potency was “inactive”.
For CC1(C)CCC[C@]2(C)[C@H]3CC(=O)O[C@]3(C)CC[C@@H]12, the Potency was “inactive”.
With O=c1[nH]c2ccccc2n1CCCN1CCN(C(c2ccccc2)c2ccccc2)CC1 the Potency was 26.8 µM (active).
In the case of CCCCC(CC)COC(=O)CCCCC(=O)OCc1ccccc1 (stereo not given), the Potency was “inactive”.
For O=C(O)Cc1ccccc1Nc1c(Cl)cccc1Cl, the Potency was “inactive”.
With CCCCCCCCCCCC(=O)OCC(C)OC(=O)CCCCC(=O)O (stereo not given) the Potency was “inactive”.
In the case of C=Cc1cccc(C)c1, the Potency was “inactive”.
With O=C(O)CCN(C1(C(=O)NO)CCCC1)S(=O)(=O)c1ccc(Oc2ccc(F)cc2)cc1 the Potency was “inactive”.
With OC12N=C(c3ccccc3)SC1Cc1cc(Cl)ccc12 (stereo not given) the Potency was “inactive”.
For O=C(O)c1cccc(C(F)(F)F)c1, the Potency was “inactive”.
For CC(C)(C)C1CCC(=O)CC1, the Potency was “inactive”.
For C#C[C@]1(OC(C)=O)CC[C@H]2[C@@H]3CCC4=C[C@@H](OC(C)=O)CC[C@@H]4[C@H]3CC[C@@]21C, the Potency was “inactive”.
For O=C1c2ccccc2C(=O)N1SC1CCCCC1, the Potency was 43.6 µM (active).
With CC(C)=CCNc1ncnc2c1ncn2[C@@H]1O[C@H](CO)[C@@H](O)[C@H]1O the Potency was “inactive”.
For Nc1ccc(NCCO)c([N+](=O)[O-])c1, the Potency was “inactive”.
For Cc1c2ccccc2c(C)c2c1ccc1ccccc12, the Potency was “inactive”.
In the case of Cc1c(C)c2c(c(C)c1OC(=O)c1cccnc1)CC[C@@](C)(CCC[C@H](C)CCC[C@H](C)CCCC(C)C)O2, the Potency was “inactive”.
In the case of NC[C@H]1O[C@H](O[C@H]2[C@H](O[C@@H]3O[C@H](CO)[C@@H](O)[C@H]3O)C(O)[C@H](N)C[C@@H]2N)[C@H](N)[C@@H](O)[C@@H]1O (stereo not given in full), the activity change, negative = cytotoxic was 0.467% [at 6.97 µM].
In the case of Cc1cc(C(C#N)c2ccc(Cl)cc2)c(Cl)cc1NC(=O)c1cc(I)cc(I)c1O (stereo not given), the Potency was “inactive”.
In the case of C#CC1(O)CC[C@H]2[C@@H]3CCC4=CCCC[C@@H]4[C@H]3CC[C@@]21C (stereo not given in full), the Potency was 23.9 µM (active).
In the case of CCCCCCCC, the Potency was “inactive”.
With Nc1nc(-c2ccccc2)cs1 the Potency was “inactive”.
For COc1cccc2c1C(=O)c1c(O)c3c(c(O)c1C2=O)C[C@@](O)(C(C)=O)C[C@@H]3O[C@H]1C[C@H](N)[C@H](O)[C@H](C)O1, the Potency was 22 µM (active).
For CC(C)(c1cc(Br)c(OCC(Br)CBr)c(Br)c1)c1cc(Br)c(OCC(Br)CBr)c(Br)c1 (stereo not given), the Potency was “inactive”.
With O=C(/C=C/c1ccccc1)OC/C=C/c1ccccc1 the Potency was “inactive”.
In the case of Cc1nc2n(c(=O)c1CCN1CCC(c3noc4cc(F)ccc34)CC1)CCCC2, the Potency was “inactive”.
